Screening results as filed in PubChem BioAssay.
Shown is part of a subset that was picked to be rich in hits.
A1 inh: A1 inhibition; MEF A1-2A-BIM cells, caspase-Glo luminescence, 3 h; percent of clofoctol signal, DMSO as zero; caspase activation, % (test concentration not listed); 21,000 tested, 0.51% active;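 active = most replicate scores above 10, or exactly half above 10 with mean activity above 10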;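 also: effector caspase 3 and 7 activity cleaving a DEVD luciferin substrate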
Of the large screens only hits and unclear results are named; the others gave an inactive call.

COc1cccc2c1C(=O)c1c(O)c3c(c(O)c1C2=O)C[C@@](O)(C(C)=O)C[C@@H]3O[C@H]1C[C@H](N)[C@H](O)[C@H](C)O1	A1 inh 15
O=c1c2ccccc2nc2c3ccccc3c(N3CCOCC3)nn12	none
CCOC(=O)CSc1nc2cc(Cl)c(Cl)cc2n1CC	none
CC(Oc1ccccc1)C(=O)NC1CCCC1 (centres undefined)	none
O=c1cc(N2CCOCC2)oc2c(-c3ccccc3)cccc12	A1 inh 11
Cc1cc2ncc(-c3ccn(S(=O)(=O)c4ccc(Cl)cc4)c3)nc2cc1C	none
Cc1ncoc1C(=O)Nc1ccc(C(N)=O)cc1	none
CC(Oc1ccccc1-c1ccccc1)c1n[nH]c(=S)n1-c1ccccc1 (centres undefined)	none
CCc1ccc(OCCCn2cc(/C=C3/C(=N)N4C=CSC4=NC3=O)c3ccccc32)cc1	none
Cc1cc(C)cc(NC(=O)Cn2c(=O)c3cccn3c3ccccc32)c1	A1 inh 56
COc1ccc(C(=O)O[C@H]2CC(C)=CCC3(C)CC[C@@](O)(C(C)C)[C@H]23)cc1 (some centres undefined)	none
C[C@@H]1CN([C@H](C)CO)C(=O)c2cc(NS(C)(=O)=O)ccc2O[C@H]1CN(C)S(=O)(=O)c1ccccc1	none
CC(C)(C)NC(=O)N1CCN(c2ccc(C#N)cn2)CC1	none
CC(=C1C(=O)c2ccccc2C1=O)N1CCC(Cc2ccccc2)CC1	none
Cc1nn(-c2ccccc2)nc1CNS(=O)(=O)c1ccc2c(c1)OCCN2C	none
COc1cccc(NC(=O)Cn2c(=O)c3cccn3c3ccccc32)c1	none
Cc1noc(C)c1S(=O)(=O)N(C)C[C@@H]1Oc2ccc(NC(=O)CCCN(C)C)cc2C(=O)N([C@@H](C)CO)C[C@@H]1C	none
Cc1[nH]c2ccccc2c1C(c1c(C)[nH]c2ccccc12)C(C)C	none
COc1ccc(/C=N/n2c(=O)c3c(ncn3/N=C/c3ccc(OC)cc3)n(C)c2=O)cc1	none
c1ccc(-c2ccnc(-c3cc(-c4ccccc4)ccn3)c2)cc1	none
S=C(NC1CCCCC1)Sc1ccc(Cl)cc1	none
O=C(O)CN1C(=O)CCS(=O)(=O)c2ccccc21	none
COc1ccc2[nH]c3c(=O)n(Cc4ccc(C(=O)NCCc5ccc(C)cc5)cc4)c(=S)[nH]c3c2c1	A1 inh 112
CCCNC(=O)c1[nH]c2ccccc2c1Sc1ccc(Cl)cc1	none
O=C(NCC1CCCO1)c1ccc(Cn2c(=S)[nH]c3ccccc3c2=O)cc1 (centres undefined)	none
Cc1ccc(S(=O)(=O)c2ccc(-c3ccccc3)cc2)cc1	none
COC(=O)CN(Cc1ccccc1)S(=O)(=O)c1ccc(C)cc1	none
CCc1cc(C)cc(OCCn2cc(C=C3C(=O)NC(=O)NC3=O)c3ccccc32)c1	A1 inh 39
O=C1NC(=O)C(C(CC(=O)c2ccccc2)c2ccccc2Br)C(=O)N1 (centres undefined)	none
CCC(C)[C@H]1C(=O)O[C@H](C(C)C)C(=O)N(C)[C@@H](C(C)C)C(=O)O[C@H](C(C)C)C(=O)N(C)[C@@H](C(C)C)C(=O)O[C@H](CC(C)C)C(=O)N1C (some centres undefined)	A1 inh 45
CCC1CN2CCc3cc(OC)c(OC)cc3[C@@H]2C[C@@H]1C[C@H]1NCCc2cc(OC)c(OC)cc21 (some centres undefined)	A1 inh 17
CCCC(=O)N1c2ccccc2NC2=C(C(=O)CCC2)C1c1ccc(OC)c(OC)c1 (centres undefined)	none
COC(=O)C(C(C)C)N1C(=O)C2C3C=CC(C3)C2C1=O (centres undefined)	none
CCCC(=O)N1CCc2cc(OC)c(OC)cc2C1COc1ccc(OC)cc1 (centres undefined)	none
CCOC(=O)C(C(=O)Nc1cccc(C(F)(F)F)c1)C1CCCCC1 (centres undefined)	none
C=CCN(CC=C)C(=O)Cc1ccc(Br)cc1	none
CCOC(=O)c1sc(N(Cc2nc(-c3cccc(C)c3)oc2C)C(C)=O)c(C#N)c1C	none
CCCS(=O)(=O)N1CCCC(C(=O)NC)C1 (centres undefined)	none
COc1cc2c(cc1OC)C1C(C)C(=O)C3=C(CSCC3=O)N1CC2 (centres undefined)	none
CC(C)CC(NC(=O)Nc1cccc2ccccc12)C(=O)O (centres undefined)	none
CCOC(=O)Cn1cc(/C=C2\C(=O)NC(=O)N(c3ccc(F)cc3)C2=O)c2ccccc21	none
COc1ccc2[nH]c3c(=O)n(CC(=O)N4CCN(c5ccc(F)cc5)CC4)c(=S)[nH]c3c2c1	none
Cc1[nH]c2ccccc2c1Sc1ccccc1	A1 inh 11
Cc1ccc(S(=O)(=O)N[C@@H](Cc2ccccc2)C(=O)CCl)cc1	A1 inh 16
O=C(O)c1ccc2c(c1)C1C3CCC(C3)C1C(c1ccccc1)N2 (centres undefined)	none
O=C(NC1CCCCC1)C1CCC(Cn2c(=S)[nH]c3ccccc3c2=O)CC1 (centres undefined)	none
CC1CC(=O)c2c(ccc3c2C(=O)c2c(O[C@@H]4O[C@@H](C)[C@H](O)[C@@H](O)[C@H]4O)cccc2C3=O)C1 (some centres undefined)	none
O=c1c2ccccc2nc(SCc2c(F)cccc2F)n1Cc1ccccc1	none
O=c1cc(N2CCOCC2)oc2c1ccc1ccccc12	none
COC(=O)Cn1c(=O)c2cccn2c2ccccc21	none
